Hits are enriched below; roughly 10% of the tested compounds scored in any of these assays.
JMJD2A Tudor: qHTS Assay for Inhibitors of JMJD2A-Tudor Domain; Potency, µM (titrated, usually from 114 µM), for the others: top-dose activity change, negative = inhibition, most hits filed as inhibitors; Lysine-specific demethylase 4A (Homo sapiens), O75164; AlphaScreen JMJD2A-Tudor / H3K4me3 peptide binding; AID 504339, 2011; 390,000 compounds, 4.4% hits; further: on the % scale 0 is the no-effect control and ±100 the full control effect; nearly all actives have a fitted effect of over 50% in size
BAZ2B inh: qHTS Assay for Inhibitors of BAZ2B; Bromodomain adjacent to zinc finger domain protein 2B (Homo sapiens), Q9UIF8; AlphaScreen BAZ2B-H3K14Ac peptide displacement; Potency, µM (top dose mostly 114 µM), inactives show at the top dose activity change, negative = inhibition, usual class: inhibitors; 360,000 compounds, 4.4% hits; further: on the % scale 0 is the no-effect control and ±100 the full control effect; nearly all actives have a fitted effect of over 60% in size
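Protein-peptide AlphaScreen: BAZ2B 50 nM, b-H3K14Ac 50 nM, 1x PBS pH 7.4 + 0.01% Tween-20. Preincubation 30 min RT; cpd 30 min RT (top 110 uM); beads 20 min RT, light-protected.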
HP1b binding inh: HTS for Inhibitors of HP1-beta Chromodomain Interactions with Methylated Histone Tails. Chromobox protein homolog 1 (Homo sapiens), P83916. AlphaScreen HP1-beta / biotin-H3K9me3 peptide binding. Potency, µM (doses to about 114 µM), inactives show at the highest dose activity change, negative = inhibition, hits mostly inhibitors. 390,000 compounds, 0.56% hits. AID 540317, 2011; further: nearly all actives have a fitted effect of over 70% in size
Target sequence (P83916 whole entry, looked up): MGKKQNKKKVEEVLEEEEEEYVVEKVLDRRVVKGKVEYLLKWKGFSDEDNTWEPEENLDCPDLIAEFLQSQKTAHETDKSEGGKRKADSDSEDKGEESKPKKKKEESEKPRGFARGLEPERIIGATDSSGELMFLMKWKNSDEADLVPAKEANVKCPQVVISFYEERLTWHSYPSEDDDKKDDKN
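AlphaScreen: HP1-beta (50 nM) preformed 30 min with biotin-H3(1-18)K9me3 peptide (50 nM) in PBS pH 7.4, 0.01% Tween-20. Compound added for 30 min at RT, then streptavidin donor/nickel chelate acceptor beads (10 ug/mL) for 30 min.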
G9a block: qHTS Assay for Inhibitors of Histone Lysine Methyltransferase G9a; G9a H3K9 monomethylation, AlphaScreen, 2 h; Potency, µM (titrated, usually from 102 µM), for the others: at the highest dose activity, negative = inhibition, hits mostly inhibitors; 350,000 compounds, 8.8% hits; further: on the % scale 0 is the no-effect control and ±100 the full control effect; nearly all actives have a fitted effect of over 75% in size
Target sequence (Q96KQ7 913-1193 limits assumed): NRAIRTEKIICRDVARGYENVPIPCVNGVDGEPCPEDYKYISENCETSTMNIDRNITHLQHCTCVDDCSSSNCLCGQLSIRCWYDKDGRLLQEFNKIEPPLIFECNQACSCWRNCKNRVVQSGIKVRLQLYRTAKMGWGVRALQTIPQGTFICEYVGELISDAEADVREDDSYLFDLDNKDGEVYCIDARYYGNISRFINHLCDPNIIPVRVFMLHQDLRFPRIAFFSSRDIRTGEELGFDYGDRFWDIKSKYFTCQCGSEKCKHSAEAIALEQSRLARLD
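Methyltransferase reactions run at room temperature for 2 h (20 nM enzyme, 500 nM biotin-H3K9 peptide, 20 uM SAM) after a 15 min compound preincubation; product detected by AlphaScreen beads and anti-H3K9me1 antibody.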
GLS inh: qHTS for Inhibitors of Glutaminase (GLS); Glutaminase kidney isoform, mitochondrial (Homo sapiens), O94925; GLS enzymatic activity, qHTS titration; Potency, µM (highest dose often 45.5 µM), for the others: at the top dose activity change, negative = inhibition, usual class: inhibitors; 410,000 compounds, 0.21% hits; further: on the % scale 0 is the no-effect control and ±100 the full control effect
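hKGA in 45 mM KH2PO4 pH 8.2, 0.02% Tween-20 with pin-transferred compounds; 1 mM L-glutamine (stock) plus glutamate oxidase/HRP/Amplex Red coupling added. Fluorescence read initially and after 30 min at RT.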
* marks the source's active call; other numbers are inactive results; ? = inconclusive; · = no result given; [ ] = remark or other dose. The call rests on the fitted dose curve; in most records, active means well fitted curve in the direction sought with a large enough effect; inconclusive means small, poorly fitted or top-dose-only effect, or another doubt; inactive means no such curve, though single readings can be large; an effect the other way counts as inactive or inconclusive. Potency means the concentration at half of the fitted maximal effect.

SMILES | JMJD2A Tudor | BAZ2B inh | HP1b binding inh | G9a block | GLS inh
O=C(NCc1nnnn1-c1ccc(Cl)cc1)C1CC(=O)N(c2ccc(F)cc2)C1 (stereo unspecified) | · | · | · | · | -1%
COC(=O)c1cn(C(=O)c2ccccc2F)nc1N | 0% | -2% | 8% | ? | 0%
COCC(=O)Oc1c(Sc2ccccc2[N+](=O)[O-])c(C)nn1C(C)(C)C | -13% | ? | 2% | 22µM* | ?
CCn1c(SCC(=O)c2ccc(C)cc2)nnc1-c1ccoc1C | -15% | 10% | 33% | 50µM* | 11%
O=C(CCS(=O)(=O)c1ccc2c(c1)NC(=O)CS2)NCCc1ccc(Cl)cc1 | 16µM* | -18% | 13% | 10% | 3%
C=CCSc1nc2c(sc3nc(C)cc(C)c32)c(=O)[nH]1 | -24% | -1% | 36% | 45µM* | ?
O=C(COC(=O)c1ccc(Br)o1)Nc1ccc(N2CCOCC2)cc1 | -22% | -4% | 14% | 22µM* | 24%
COc1ccc(N2CCN(CCCNC(=O)Cn3c(-c4cccs4)cc4ccccc43)CC2)cc1 | 18µM* | ? | -31% | 10µM* | 20%
Cc1cccc(N2C(=O)C=CC2=O)c1 | 20µM* | · | ? | · | 8%
N#CC1=C(N)C(C#N)(C#N)[C@H](c2cccnc2)[C@H]2CN(C(=O)OCc3ccccc3)CC=C12 | -9% | -21% | 29% | 50µM* | 5%
CC(C)(C)N/N=C/c1cc(Cl)cc([N+](=O)[O-])c1O | ? | ? | -33% | -1%[59 µM] | 17%
CC(C)CC[n+]1ccccc1/C=C/c1ccc(N(C)C)cc1 | -15% | -31% | 11% | 32µM* | 29%
Cc1c(C(=O)NCc2ccc([N+](=O)[O-])cc2)sc(=O)n1Cc1ccc(-c2ccccc2)cc1 | · | · | · | · | -19%
O=C(O)Cc1ccc(NC(=O)CCN2C(=O)c3ccc([N+](=O)[O-])cc3C2=O)cc1 | -5%[11.4 µM] | -15% | 34% | -1% | 6%
O=C1COc2ccccc2N1Cc1ccc(Cl)cc1 | 40% | 25% | 79% | 88% | 2%
CC(C)(C)OC(=O)N/N=C\c1ccc[nH]1 | -10% | -6% | 27% | -2% | 5%
O=C(CNC(=S)NC(=O)C1CCCCC1)c1ccccc1 | -13% | 5% | 14% | -12%[59 µM] | 8%
Cn1c(=O)c2c(nc(SCc3nn[nH]n3)n2Cc2ccccc2F)n(C)c1=O | ? | -9% | 55% | ? | -6%
Cc1nc2ccc([N+](=O)[O-])cc2nc1C | -18% | -17% | 27% | 0% | -13%
CC(C)(C)n1nnnc1CN1CCN2CCCC2C1 (stereo unspecified) | -12%[57.1 µM] | -1% | 28% | ? | 2%
COc1ccc(C(=O)Nc2cc([N+](=O)[O-])ccc2N2CCCC2)cc1 | -14% | -31% | 9% | ? | -12%
O=C(O)CC(NC(=S)NCc1ccccc1)C(=O)O (stereo unspecified) | -2% | -16% | 36% | ? | -2%
COc1ccc(NC(=S)c2ccc(N(C)C)cc2)cc1 | -11% | -26% | ? | 25µM* | 7%
CCOc1ccc(Br)cc1S(=O)(=O)NC1CC(C)(C)NC(C)(C)C1 | -11% | -24% | 20% | -12%[59 µM] | -18%
CC1=CC(=O)C(C(C)C)=C/C1=N/OS(=O)(=O)c1ccccc1 | 45µM* | 14µM* | ? | · | -6%
SMILES | JMJD2A Tudor | BAZ2B inh | HP1b binding inh | G9a block | GLS inh
Cc1ccnc(SC2CC(=O)N(c3ccc([N+](=O)[O-])cc3)C2=O)n1 (stereo unspecified) | -5% | -24% | 52% | 35µM* | -8%
CCc1cccc2c1NC(=O)[C@]21[C@@H]2C(=O)N(Cc3ccccc3)C(=O)[C@@H]2[C@@H]2CCCN21 | -17% | -4% | -4% | 45µM* | 0%
COCCCNC(=O)c1nn(-c2ccc(C)cc2)nc1CO | -12% | 3% | 17% | -5%[59 µM] | 3%
O=c1c2c3n(c(=S)nc2[nH]n1-c1ccccc1)CCCCC3 | -14% | ? | 17% | 50µM* | 7%
O=C(O)CSC1=NC(=Nc2cccc(Cl)c2)C2(CCCCC2)N1c1ccccc1 | 45µM* | -32% | ? | 3.5µM* | 11%
CSc1ccc(C(=O)C2CCCN(Cc3cccn3-c3cccnc3)C2)cc1 (stereo unspecified) | 45µM* | ? | ? | ? | -2%
CC(C)c1ccc(N(CC(=O)NCC2CCCO2)C(=O)CCC(=O)Nc2nccs2)cc1 (stereo unspecified) | 4% | 5% | 22% | 12% | 3%
CCN(CC)CCC(c1ccc(N(C)C)cc1)c1c(OC)cc(OC)c2c(C)cc(=O)oc12 (stereo unspecified) | 35µM* | · | ? | · | ·
COc1ccccc1NC(=O)c1cc2ccc(O)cc2o/c1=N\O | ? | -10% | 52% | ? | -7%
COc1cc(C(=O)Nc2nc(N)n(-c3ccccc3)n2)cc(OC)c1OC | -4%[11.4 µM] | 50µM* | -9% | -2%[12.7 µM] | 0%
CC1CCCCC1NC(=O)COC(=O)c1ccc2c(c1Cl)C(=O)c1ccccc1C2=O (stereo unspecified) | ? | ? | 2% | -5%[59 µM] | -5%
Cc1cccc(CNC(=O)Cc2ccc(NC(=O)N3CCCCc4ccccc43)cc2)c1 | -20% | -17% | 30% | 10%[59 µM] | 6%
COc1ccc(-c2n[nH]c(=S)n2N)c(OC)c1 | 7.1µM* | · | ? | 6.3µM* | -16%
O=C(Nc1ccc2c(c1)OCCO2)C1CC1c1ccccc1 (stereo unspecified) | -20% | -10% | 11% | 6%[59 µM] | 5%
N=C1N(/N=C/c2ccccc2)C(=Nc2ccccc2)C(=S)N1c1ccccc1 | 0% | ? | 30% | 10µM* | ·
OCC[C@@H]1C[C@@H](O)[C@H](O)[C@@]2(CCc3ccccc3O2)O1 | -11% | -6% | 36% | 22% | 1%
Cc1ccc(S(=O)(=O)N2Cc3ccccc3CC2C(=O)Nc2ccc3c(c2)OCO3)cc1 (stereo unspecified) | 79µM* | ? | ? | ? | 0%
S=c1[nH]nc(-c2cc(-c3ccco3)[nH]n2)n1-c1ccccc1 | 50µM* | ? | -1% | -20%[0.501 µM] | -1%
COC(=O)Cn1c(=O)c2c(nc(Br)n2CC(=O)OC)n(C)c1=O | -7% | 10% | 22% | -3%[12.7 µM] | 7%
Cc1ccc(/C=C/C(=O)Nc2ccc(N(C)C)cc2)o1 | 50µM* | 35µM* | ? | 4µM* | 33%
Cc1cc(C)n(CC(=O)N/N=C/c2cc([N+](=O)[O-])ccc2O)n1 | ? | 40µM* | 32% | -14% | -5%
CCOC(=O)c1c(C)c(C(=O)NCc2cccnc2)c(C)n1CC | -13% | 7% | 36% | 14%[12.7 µM] | 4%
COc1cc(/C=N/NC(=O)[C@H](Cc2c[nH]c3ccccc23)NC(=O)OCC(C)C)cc([N+](=O)[O-])c1O | ? | 40µM* | -17% | ? | 19%

From PubChem
